Laboratory results from paper PMC4336329 (PLoS ONE, 2015).
Among all 310,000 compounds or so, about 14,000 (4.5%) showed an effect of 50% or more. Effects have a minus sign here. What follows is part of a selection rich in strong results, with near analogues and random picks from the rest.

biological target: human ether-à-go-go-related gene (hERG) potassium channel (human, UniProt Q12809); assay: primary screen, population patch clamp on CHO cells stably expressing hERG; higher = less effect of the substance
Sequence (Q12809 whole entry, looked up): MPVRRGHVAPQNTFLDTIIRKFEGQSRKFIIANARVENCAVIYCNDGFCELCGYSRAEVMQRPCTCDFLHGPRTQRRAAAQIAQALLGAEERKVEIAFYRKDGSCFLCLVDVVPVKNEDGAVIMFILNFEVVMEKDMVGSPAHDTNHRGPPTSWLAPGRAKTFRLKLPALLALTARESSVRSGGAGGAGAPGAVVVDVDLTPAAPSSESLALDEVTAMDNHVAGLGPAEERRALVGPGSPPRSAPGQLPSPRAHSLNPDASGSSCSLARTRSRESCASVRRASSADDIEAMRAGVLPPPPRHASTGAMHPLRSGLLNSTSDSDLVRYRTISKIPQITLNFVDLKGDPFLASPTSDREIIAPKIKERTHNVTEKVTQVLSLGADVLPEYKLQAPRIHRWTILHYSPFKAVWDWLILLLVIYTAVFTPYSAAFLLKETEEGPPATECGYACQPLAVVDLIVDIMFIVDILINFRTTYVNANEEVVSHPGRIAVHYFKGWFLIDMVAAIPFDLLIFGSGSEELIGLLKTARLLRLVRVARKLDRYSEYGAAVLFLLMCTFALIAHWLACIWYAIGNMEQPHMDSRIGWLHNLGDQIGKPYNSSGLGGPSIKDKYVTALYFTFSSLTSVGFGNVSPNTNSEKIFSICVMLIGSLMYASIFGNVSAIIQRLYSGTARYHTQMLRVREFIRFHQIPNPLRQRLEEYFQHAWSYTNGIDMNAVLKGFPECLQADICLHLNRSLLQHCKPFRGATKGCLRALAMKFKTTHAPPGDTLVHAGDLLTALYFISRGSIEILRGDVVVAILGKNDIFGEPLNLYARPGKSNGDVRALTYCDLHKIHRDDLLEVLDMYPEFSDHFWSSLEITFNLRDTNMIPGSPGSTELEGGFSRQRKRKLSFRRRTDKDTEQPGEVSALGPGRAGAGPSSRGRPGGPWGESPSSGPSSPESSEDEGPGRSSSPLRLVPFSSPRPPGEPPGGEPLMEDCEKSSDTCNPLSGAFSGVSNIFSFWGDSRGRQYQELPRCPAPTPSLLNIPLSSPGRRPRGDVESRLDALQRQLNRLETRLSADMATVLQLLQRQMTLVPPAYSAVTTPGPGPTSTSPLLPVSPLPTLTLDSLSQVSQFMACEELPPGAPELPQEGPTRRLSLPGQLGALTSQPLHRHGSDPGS
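Further: peak tail current of the secondary pulse compared with the same well before compound.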

Structure (SMILES)	hERG current change (%, negative = inhibition) at 10uM [%]
O=C(CCN1CCCCC1)Nc1ccc(Cl)cc1C(=O)c1ccccc1	-72.6
O=[N+]([O-])c1ccc(C(O)CN2CCN(c3ccccc3)CC2)cc1 (centres unmarked)	-50.3
CSc1nc(N)c(C(=O)Nc2ccc([N+](=O)[O-])cc2)s1	-12.3
COc1ccc(CN2CCN(Cc3ccc(C(F)(F)F)cc3)CC2)cc1.O=C(O)C(=O)O	-65.7
O=S1(=O)c2cccc3cccc(c23)N1Cc1ccc(-c2nnco2)cc1	7.2
Oc1ccc(C(c2nnnn2CCc2ccccc2)N2CCN(c3nc4ccccc4s3)CC2)cc1 (centres unmarked)	9.25
CCOc1cc(-c2nc3ccccc3s2)ccc1O	4.57
O=C(NCCN1CCCCC1)Nc1ccc(F)c(Cl)c1	-33.9
O=C(Cc1ccc(S(=O)(=O)N2CCOCC2)s1)NCCOc1ccccc1	-8.35
Cc1ccc(OCC(O)CN2CCN(Cc3ccc4c(c3)OCO4)CC2)cc1C.Cl (centres unmarked)	-61.1
Cc1cc(-n2c(C)cc(C(=O)CSc3nncn3C(C)C)c2C)no1	9.21
CC(=O)Nc1ccc(S(=O)(=O)N2CCC(n3cnc4cc(F)ccc43)CC2)cc1	-65.7
COc1ccc(-c2csc(N(CCCN(C)C)C(=O)c3ccc(Br)cc3)n2)cc1.O=C(O)C(=O)O	-44
Cc1cc2ccccc2c(=O)n1CC(=O)NCC1COc2ccccc2O1 (centres unmarked)	0.464
CCOC(=O)c1nn(-c2ccccc2)c(=O)c(C#N)c1C	13.5
CCOC(=O)C1=C(C)N=c2s/c(=C\c3ccc(OCC(=O)O)cc3)c(=O)n2C1c1ccccc1OC (centres unmarked)	12.8
O=C(NC1CC1)c1cc(-c2ccc(Br)cc2)nc2ccccc12	0.545
COc1cccc(N(C(=O)Cn2nnc(-c3cccs3)n2)C(C(=O)NC2CCCCC2)c2ccncc2)c1 (centres unmarked)	8
CCOc1cc2[nH]c(=S)n(CCN3CCC(C)CC3)c(=O)c2cc1OCC	-51.2
CCc1cccc(C)c1NC(=O)COC(=O)c1ccc2c(c1)S(=O)(=O)c1ccccc1C2=O	-0.0165
Cc1ccc(Sc2nc3c(c(=O)[nH]c(=O)n3C)n2CCc2ccccc2)cc1	5.16
Br.CC1(C)OC(c2ccccc2)=C/C(=C/C=Nc2ccccc2)O1	-12.9
COc1ccc(C(=O)NC2CCN(C(=S)Nc3cccc(C)c3C)CC2)cc1	0.204
CCc1ccccc1NC(=O)c1ccccc1N1C(=O)C2C3C=CC(C3)C2C1=O (centres unmarked)	18.3

Structure (SMILES)	hERG current change (%, negative = inhibition) at 10uM [%]
COc1ccccc1N(CC(O)CN1CCCC1)S(=O)(=O)c1ccccc1 (centres unmarked)	-4.48
O=C(NCc1ccccc1)N1CCn2c(nc3ccccc32)C1	2.53
COc1ccc(N2CCN(CC(O)COc3cc(C)ccc3C)CC2)cc1.Cl (centres unmarked)	-33.8
Cn1c(/C(C#N)=C/c2ccc(-c3ccc(S(N)(=O)=O)cc3)o2)nc2ccccc21	-38.1
COc1ccccc1Nc1nc(N)nc(CSC(=S)N2CCC(C)CC2)n1	-13.7
Cc1ccc(N)cc1CN1CCCC1=O	2.15
CC(C)(C)n1nnnc1C(c1cccc(C#N)c1)N1CCN2CCCC2C1 (centres unmarked)	4.48
CC(C)c1cc(NCC2CCCO2)n2c(nc3ccccc32)c1C#N (centres unmarked)	-41
Cc1cc(C)c(C#N)c(SCc2ccccc2)n1	11.2
Cc1ccccc1NS(=O)(=O)c1ccc(C(=O)NCC(c2ccco2)N2CCCCC2)cc1 (centres unmarked)	5.89
COc1ccc(-c2cc(C(F)(F)F)n3nc(C(=O)NCCCn4ccnc4)cc3n2)cc1	-41
Cn1c(=O)c2c(nc(SCC(=O)NCc3ccc4c(c3)OCO4)n2Cc2ccc(F)cc2)n(C)c1=O	-63.1
O=C(COC(=O)c1cccnc1Cl)Nc1ccc2c(c1)OCO2	2.28
Cc1ccc2c(c1)NC(=O)C(CC(=O)NCCN(C)C)O2 (centres unmarked)	-2.42
O=C(CN1C(=O)C2C3C=CC(C4CC34)C2C1=O)Oc1ccccc1 (centres unmarked)	0.512
CCOc1ccc(-n2c(SCc3nc(-c4cccs4)no3)nnc2-c2ccncc2)cc1	-59.7
CCN1CCN(CC(=O)Nc2ccc(N(C)C)cc2)CC1.O=C(O)C(=O)O	-2.52
COc1ccc(CNCC(O)COc2cccc3c2OC(C)(C)C3)cc1.Cl (centres unmarked)	-60.5
COc1cccc(CN(C)CC(=O)NCc2ccc(C)cc2)c1.O=C(O)C(=O)O	-49.3
O=C(NCCO)c1ccc(-c2nnc(Nc3ccc(O)cc3)c3ccccc23)cc1	16.8
C/C(CC(=O)Nc1ccccc1[N+](=O)[O-])=N\NC(=O)COc1ccccc1C	-5.65
Cc1cc(NNC(=O)Nc2cccc(Cl)c2)nc2c1c(C)nn2C	3.56
COc1ccc2c(COC(=O)CC3Sc4ccccc4NC3=O)cc(=O)oc2c1 (centres unmarked)	-44.1
